This passage reports growth results from PubChem BioAssay (NCI).

Compounds without any hit were thinned out: in the full panel of roughly 83,000, 20% have a hit.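 The endpoint reported here, percent growth, reads 100 for growth as untreated, 0 for no net growth and -100 for all cells dead.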 A number with no mark means an inactive call. Activity calls are given as the source filed them. Rule for the calls: active = growth percent below 10; inactive = the rest.

Holding throughout (assay): NCI-60 one-dose screen, 48 h (100 = growth as untreated, 0 = no growth, -100 = all killed)
Common to all, as to details: 10 µM unless noted

Assay [1] has as its system SR leukemia.
Assay [2] concerns RPMI-8226 leukemia.
In assay [3] the test system is OVCAR-8 ovarian.
Assay [4] deals with OVCAR-5 ovarian.
In assay [5] the test system is OVCAR-4 ovarian.
Assay [6] deals with SK-OV-3 ovarian.
For assay [7], the system named is IGROV1 ovarian.
For assay [8], the system named is OVCAR-3 ovarian.
Assay [9] deals with HS 578T breast.
In assay [10] the test system is NCI/ADR-RES ovarian.

As for `COc1cc(NC(=O)c2cncnc2Nc2ccc3c(ccn3Cc3ccccn3)c2)cc(OC)c1`, the growth is 12.9% in assay [1]; 43.5% in assay [2]; 65.8% in assay [3]; 76.6% in [4]; 78.4% in assay [5]; 57.9% in assay [6]. For the same molecule, the growth is 45.4% in assay [7], 9.55% (active) in [8], 35.2% in assay [9] and 35% in assay [10].
Turning to `CCCCCCCCCCCCCCCCCCOc1ccccc1CC(=O)NCC[N+]1(C)CCCCC1`, the growth was 26.3% in assay [1]; 50.9% in assay [2]; 57.1% in assay [3]; 30% in assay [4]; 40.3% in [5]; 77% in assay [6]. Moreover, the growth is -8.66% (active) in assay [7], 46.5% in [8], 61.8% in assay [9] and 104% in assay [10].
On to `Fc1ccc2[nH]cc(-c3nc(-c4c[nH]c5ccncc45)cs3)c2c1`, for which the growth was -6.91% (active) in assay [1]; -24.2% (active) in [2]; -41.5% (active) in assay [3]; 24.3% in assay [4]; -0.149% (active) in assay [5]; 63.1% in assay [6]. Further, the growth was -43.2% (active) in [7], -74.3% (active) in assay [8], -38.3% (active) in [9] and 16.9% in [10].
Take `Cc1ccc(Cl)cc1NC(=O)c1sc2nc3c(cc2c1N)C(=O)CCC3`: the growth was 68.9% in [1]; 95.1% in assay [2]; 90% in assay [3]; 94.2% in [4]; 90.1% in assay [5]; 42.4% in [6]. Besides, the growth in assay [7] is 75.7%; in assay [8], 22.1%; in [9] it was 60.9%; in [10] it was 43.8%.
Take `O=C(CCCCCCN1CC(=O)N2[C@H](c3ccc(Br)cc3)c3[nH]c4ccccc4c3C[C@@H]2C1=O)NO`: the growth in assay [1] is 24%; in [2], 18%; in assay [3] it was 41.2%; in assay [4], 40.5%; in [5], 67.5%; in assay [6], 49.5%. For the same molecule, the growth is 23.9% in [7], 41.5% in [8], 53% in assay [9] and 89.6% in assay [10].
Turning to `O=C(CCCCCNC(=O)c1cc(=O)c(O)co1)Nc1ccccc1`, the growth was 101% in assay [1]; 95.7% in assay [2]; 104% in [3]; 102% in assay [4]; 110% in [5]; 118% in assay [6]. Moreover, the growth in [7] was 106%; in assay [8] it was 109%; in assay [9] it was 108%; in assay [10] it was 102%.
As to `Nc1c(C(=O)Nc2cccc(Cl)c2)sc2nc3c(cc12)CCCC3`, the growth in [1] was 53.9%; in [2], 93.6%; in assay [3], 93%; in assay [4], 93.4%; in assay [5], 90.9%; in assay [6] it was 96.2%. The growth was 106% in [7], 103% in [8], 97.7% in assay [9] and 101% in assay [10].
For `CC(=O)O[C@H]1C[C@@H]2C(C)(C)C(=O)CC[C@@]2(C)c2ccc(C(C)C)cc21`, the growth was 105% in assay [1]; 108% in assay [2]; 101% in [3]; 119% in assay [4]; 104% in assay [5]; 109% in assay [6]. In addition, the growth is 101% in assay [7], 102% in assay [8], 102% in assay [9] and 108% in [10].
As to `O=C(NC1CC(F)C1)c1cc2cccnc2n1-c1ccc(Cl)c(Cl)c1` (stereo not given), the growth was 104% in assay [1]; 95.6% in [2]; 95.4% in assay [3]; 94.8% in assay [4]; 95.4% in [5]; 104% in assay [6]. For the same molecule, the growth was 86.7% in [7], 102% in assay [8], 99.2% in [9] and 90.1% in assay [10].
For `C=C1C(=O)O[C@H]2[C@H]1CC/C(Cn1cc(CCC)nn1)=C\CC[C@@]1(C)O[C@@H]21`, the growth in assay [1] was 0.0381% (active); in assay [2] it was 26.9%; in [3], 23.7%; in assay [4], 68.2%; in [5] it was 40.3%; in assay [6] it was 111%. Moreover, the growth is 41% in assay [7], 1.06% (active) in assay [8], 69.1% in assay [9] and 73.1% in assay [10].
Take `CCN(CC)CCCN1C(=O)c2c(c(C)c3c(oc4ccc(O)cc43)c2C)C1=O`: the growth in assay [1] is 19.1%; in assay [2], -15.7% (active); in assay [3], -31.8% (active); in assay [4], 103%; in assay [5] it was -35.5% (active); in assay [6] it was 109%. Besides, the growth in assay [7] is 75.2%; in [8], 55.7%; in assay [9], 81.2%; in assay [10], -62.9% (active).
For `C=CCn1c(SCC(=O)Nc2ccc(/C(C)=N/O)cc2)nnc1-c1cc(-c2ccc(S(N)(=O)=O)cc2)nc2ccccc12`, the growth in assay [1] was 56.7%; in assay [2] it was 48.8%; in assay [3], 54.7%; in assay [4], 93.5%; in assay [5] it was 66.2%; in assay [6] it was 109%. The growth is 30.9% in assay [7], 70.9% in assay [8], 74.1% in assay [9] and 99% in assay [10].
As for `FC(F)(F)c1ccc(Cn2cc(CSc3nc4ccccc4s3)nn2)cc1`, the growth in assay [1] was 96.3%; in assay [2] it was 96.7%; in assay [3], 91%; in assay [4] it was 98.6%; in [5] it was 94.8%; in assay [6], 104%. Also, the growth was 97.7% in [7], 105% in assay [8], 88.6% in assay [9] and 95.7% in assay [10].
